A word on the inhibition: it is the change of the read-out against control, counted positive when it falls.

The campaign covered roughly 220,000 compounds. About 830 (0.38%) were called active.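 The calls were made as follows: active = compound inhibiting the enzyme by more than half at any dose during confirmatory dose-response retesting; inconclusive = strong single-dose inhibitors picked by rank but not retested; inactive = the rest.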 Not all results are given here. Results with a measured potency or affinity are listed apart.

The target in this assay is Leucine aminopeptidase (Plasmodium falciparum (isolate 3D7)) (UniProt Q8IL11). Nature of the assay: P. falciparum M17LAP inhibitors, primary screen, biochemical, fluorogenic H-Leu-NHMec substrate, 1536-well (AID 1619).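 Also: plate controls were full reaction with DMSO carrier for no effect and no enzyme background for full effect.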 Conditions: recombinant M17LAP, H-Leu-NHMec fluorogenic kinetic assay; at 30 µM; active compounds read high.
Chain of Leucine aminopeptidase (Plasmodium falciparum (isolate 3D7)) (Q8IL11 whole entry, looked up): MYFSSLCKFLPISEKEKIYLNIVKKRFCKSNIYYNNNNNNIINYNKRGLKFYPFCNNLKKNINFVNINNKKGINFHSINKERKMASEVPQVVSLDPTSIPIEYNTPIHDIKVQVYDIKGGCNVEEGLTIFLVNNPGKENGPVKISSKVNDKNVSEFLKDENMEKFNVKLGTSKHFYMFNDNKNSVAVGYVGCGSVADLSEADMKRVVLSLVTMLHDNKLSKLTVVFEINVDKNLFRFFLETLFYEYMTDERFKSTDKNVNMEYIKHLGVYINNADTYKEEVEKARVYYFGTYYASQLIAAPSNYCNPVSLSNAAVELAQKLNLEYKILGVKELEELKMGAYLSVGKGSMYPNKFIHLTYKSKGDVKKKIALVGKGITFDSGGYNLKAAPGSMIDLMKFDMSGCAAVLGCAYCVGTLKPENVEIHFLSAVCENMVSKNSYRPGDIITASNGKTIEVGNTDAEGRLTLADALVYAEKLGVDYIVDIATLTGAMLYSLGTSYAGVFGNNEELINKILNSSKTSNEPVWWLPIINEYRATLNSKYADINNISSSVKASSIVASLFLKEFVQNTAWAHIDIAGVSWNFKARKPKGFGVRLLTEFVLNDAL
For the molecule `COc1ccc(Cc2nn3c(-c4ccccc4OC)nnc3s2)cc1`, the inhibition is 18.6% (inactive). As for `CC1=CC(C)(C)n2c(O)c(N=N)c3c(C)c(C)cc1c32`, the figure is 14.8% (inactive); as for `Cc1c(C(=O)NCCSCc2ccccc2Cl)cccc1[N+](=O)[O-]`, 4.93% (inactive); as for `CCOc1ccc(NC(=O)Nc2cc(-c3ccccc3)sc2C(=O)OC)cc1`, -2.36% (inactive).

Consider `Cc1cc(C)nc(SCC(=O)Nc2ncc3c(n2)CCCC3=O)n1`, for which the inhibition was -1.93% (inactive). Consider `Cc1nn(C)cc1CN(C)C(=O)c1nn2c(c1Cl)NC(c1cccs1)CC2C(F)(F)F` (stereo not given), for which the inhibition was 11.7% (inactive). As for `CC(C)(C)C(=O)N1CCC(O)(CS(=O)(=O)Cc2ccccc2Cl)CC1`, the figure is 13.8% (inactive); as for `Cc1ccc(-n2c(SCC(N)=O)nnc2-c2cccnc2)c(C)c1`, 1.98% (inactive). As for `Cc1ccc(-n2c(SCC(=O)N3CCCc4ccccc43)nnc2-c2cccnc2)c(C)c1`, the figure is 7.68% (inactive).

In the case of `Cc1cccc(C)c1NC(=S)N1CCC(c2ccccc2)C1` (stereo not given), the inhibition was 2.96% (inactive). With `O=c1nc(-c2ccccc2)c2cc(Cl)ccc2[nH]1` the figure was 3.02% (inactive); with `COc1ccc(/C=C2\CCCC3C2=NN(C(=O)c2scnc2C)C3c2ccc(OC)c(OC)c2)cc1OC` (stereo not given), -6.36% (inactive).

In the case of `Cc1[nH]nc2ncc(C(=O)c3cc(F)ccc3O)cc12`, the inhibition was 9.66% (inactive). With `Nc1nc2ncc(C(=O)c3cc(F)ccc3O)cc2s1` the figure was 12.6% (inactive); with `CS(=O)(=O)Nc1nnc(Cc2ccccc2)s1`, 9.67% (inactive); with `CCCn1c(NCc2cccc(OC)c2O)nc2ccccc21`, -4.67% (inactive). With `COc1cc(/C=N/n2c(C)n[nH]c2=S)ccc1OCc1ccc(F)cc1` the figure was -2.61% (inactive); with `CC(C)(C)OC(=O)N1CCCC1C(=O)O` (stereo not given), -3.69% (inactive).

Turning to `O=C(Cn1cnc2ccccc2c1=O)c1c[nH]c2ccccc12`, the inhibition was 11.6% (inactive). With `CCc1ccc(NC(=O)Nc2cccs2)cc1` the figure was 38.6% (inactive); with `Cc1nc2cc(NC(=O)Nc3ccc(Br)cc3)ccc2o1`, -1.6% (inactive); with `Cc1ccc(NC(=O)Nc2cccs2)cc1`, 22.4% (inactive). With `COc1ccc(NC(=O)Nc2ccc3nccnc3c2)cc1` the figure was 37.8% (inactive); with `CCOc1ccc(NC(=O)c2ccc3nccnc3c2)cc1`, -3.72% (inactive). As for `CC(=O)Nc1ccc2oc(C)nc2c1`, the figure is 0.35% (inactive); as for `CCn1c(=O)c(C(=O)NCc2cccnc2)c(O)c2ccccc21`, 2% (inactive); as for `CS(=O)(=O)N1N=C(c2ccco2)CC1c1ccccc1Cl` (stereo not given), 5.77% (inactive). On to `CN(C(=O)CSc1nc(-c2ccccc2)c(-c2ccccc2)o1)C1CCS(=O)(=O)C1` (stereo not given), for which the inhibition was 5.76% (inactive). As for `NC(=O)c1c(-c2ccc(Cl)cc2Cl)csc1NC(=O)Cc1ccccc1`, the figure is 6.81% (inactive); as for `CC(=O)Nc1ccc(NC(=O)CSc2nnc(-c3ccccc3)n2Cc2ccc3c(c2)OCO3)cc1`, 5.97% (inactive); as for `COC(=O)c1[nH]c2c(c1C)C(=O)CCC2`, 6.36% (inactive).

As for `CCN1C(=O)/C(=C2\C=Cc3cc(C)ccc3N2CC)OC1=S`, the inhibition was 1.65% (inactive). With `CCOc1cc(/C=C2\C(=O)N(CCC#N)N=C2C)ccc1OCC(N)=O` the figure was 4.75% (inactive). On to `CC1=NN(Cc2ccccc2)C(=O)/C1=C\c1ccc(N(C)C)cc1`, for which the inhibition was 3.83% (inactive).

As to `CC1=C(C(=O)OC(C)C)C(c2cn(-c3ccccc3)nc2-c2cccs2)NC(=O)N1` (stereo not given), the inhibition is 2.02% (inactive). `COc1ccccc1C(=O)N1CCN(Cc2nc3cc([N+](=O)[O-])ccc3n2C)CC1`: the inhibition was 6.22% (inactive). As for `COc1cccc(NS(=O)(=O)c2cc(C)sc2C)c1`, the figure is 11.3% (inactive); as for `Cc1cc(S(=O)(=O)Nc2cccc(Cl)c2)c(C)s1`, 4.03% (inactive). For `CC(=O)Nc1ccc(C2=NN(C)C(=NCc3ccccc3)SC2)cc1`, the inhibition was -2.31% (inactive). With `N=c1n(Cc2ccc(Cl)cc2)c2ccccc2n1CC(O)COc1ccccc1` (stereo not given) the figure was 6.49% (inactive); with `COc1ccc(C(=O)N/N=C(\C)c2ccc3c(c2)C2C=CCC2C(c2ccccc2)N3)cc1` (stereo not given), 20.2% (inactive); with `Cc1c(Cl)cccc1NS(=O)(=O)c1ccc2c(c1)C1C=CCC1C(c1ccc(C(=O)O)cc1)N2` (stereo not given), 47.6% (inactive).

For `COc1ccc(N2C(=O)C3CCCN3C2c2ccc(C)cc2)cc1Cl` (stereo not given), the inhibition is -8.88% (inactive). On to `CSCCC(NS(=O)(=O)c1ccc(Cl)c(Cl)c1)C(=O)O` (stereo not given), for which the inhibition is -4.93% (inactive). As for `CSCCC(NS(=O)(=O)c1ccc2ccccc2c1)C(=O)O` (stereo not given), the figure is 12.2% (inactive); as for `O=C(NCCn1cc(SCc2ccc(F)cc2)c2ccccc21)c1ccccc1F`, 12.4% (inactive). As for `COc1ccc(C(=O)N/N=C/c2sc(=O)n(Cc3cccc(C(=O)O)c3)c2Cl)cc1`, the inhibition was 43.6% (inactive). As for `O=C(O)c1cccc(Cn2c(Cl)c(/C=N/NC(=O)c3ccccc3O)sc2=O)c1`, the inhibition is 35.2% (inactive). Turning to `O=C(O)c1cccc(Cn2c(Cl)c(/C=N/NC(=O)c3ccc(O)cc3)sc2=O)c1`, the inhibition is 53.6% (inactive). `O=C(O)c1cccc(Cn2c(Cl)c(/C=N/NC(=O)c3cc4ccccc4cc3O)sc2=O)c1`: the inhibition is -0.68% (inactive). With `COC(=O)c1cccc(Cn2c(Cl)c(/C=N/NC(=O)c3ccccc3Cl)sc2=O)c1` the figure was 13.4% (inactive); with `O=C(O)c1cccc(Cn2c(Cl)c(/C=N/NC(=O)c3cccc(O)c3)sc2=O)c1`, 34% (inactive); with `COC(=O)/C(=N/Nc1cccc(C)c1)N1CCCc2ccccc21`, 1.03% (inactive). With `Oc1ccc(CCc2n[nH]c(=S)n2-c2ccc(F)cc2)cc1`, the inhibition is -8.27% (inactive). As for `CCOC(=O)CN1C(=O)C(Sc2n[nH]c(-c3ccccc3)n2)CCc2ccccc21` (stereo not given), the figure is 16.8% (inactive).

As to `COc1ccc(N2C(=O)CC(Sc3n[nH]c(-c4ccccc4)n3)C2=O)cc1` (stereo not given), the inhibition is 16.4% (inactive). With `CCOc1ccccc1N1C(=O)CC(Sc2ncccc2C(=O)O)C1=O` (stereo not given) the figure was 17.5% (inactive); with `COc1ccc(N2C(=O)CC(Sc3n[nH]c(-c4ccc(C)cc4)n3)C2=O)cc1` (stereo not given), 51.7% (inactive); with `COc1cc2ncnc(NCc3ccccc3)c2cc1OC`, 14.9% (inactive). As for `O=S(=O)(c1cccs1)N1CN(Cc2ccccc2)c2nc3ccccc3nc21`, the figure is -4.62% (inactive); as for `CCC(=O)NCc1csc(-c2cccs2)n1`, -3.47% (inactive). As for `O=C(NCCN1CCOCC1)NC1(C(F)(F)F)Oc2ccc(Cl)cc2O1` (stereo not given), the figure is 28.4% (inactive). Take `O=C(Nc1cc(N2CCOCC2)ncn1)NC1(C(F)(F)F)Oc2ccccc2O1`: the inhibition was 5.1% (inactive). With `Cn1nc(C(F)(F)F)c(-c2ccc(F)cc2)c1NC(=O)c1cccnc1` the figure was -2.14% (inactive); with `COc1ccc(/C=C2\NC(=O)C(C=NCc3ccccc3)=C2O)cc1`, 0.26% (inactive). With `COc1ccc(-c2nnc(SCC(=O)NCCc3ccccc3)o2)cc1` the figure was -10.2% (inactive). With `CC(=O)Nc1ccc(NC(=O)CSc2ccc(C)cc2)cc1` the figure was -3.31% (inactive). In the case of `Cc1ccc(C(=O)CSc2nc(C)cc(=O)[nH]2)cc1`, the inhibition is 9.23% (inactive).

As for `Cn1cnnc1SCC(=O)OCN1C(=O)c2ccccc2C1=O`, the inhibition is 3.47% (inactive). With `CCc1ccc(C(=O)CSc2nc3ccccc3c(=O)[nH]2)cc1` the figure was -2.74% (inactive); with `Cc1ccc(C(=O)CSc2nnc(C)s2)cc1`, -0.76% (inactive); with `CCCn1c(SCC(=O)c2ccc(CC)cc2)n[nH]c1=O`, 26.6% (inactive). Regarding `Cc1ccc(NC(=O)CSc2nnc(CCC(=O)O)c(=O)[nH]2)cc1`, the inhibition was 13.7% (inactive). As for `Cc1cc(C)nc(SCC(=O)OCN2C(=O)c3ccccc3C2=O)n1`, the figure is 8.29% (inactive). With `CCOC(=O)C[N+](C)(C)CCOC1CC2CCC1(C)C2(C)C` (stereo not given) the figure was 3.08% (inactive); with `O=C(c1cnn2c(C(F)(F)F)cc(-c3ccc4c(c3)OCO4)nc12)N1CCCCC1`, 6.7% (inactive). With `O=C(NCCC1=CCCCC1)C1CCN(C(=O)Cc2ccccc2)CC1`, the inhibition is 6.09% (inactive).

Take `O=C(CSc1n[nH]c(-c2cccs2)n1)N1CCCc2ccccc21`: the inhibition was 1.29% (inactive).

`Fc1ccc(CNc2nc3ccccc3n3cnnc23)cc1`: the inhibition was -2.38% (inactive). Regarding `CCOC(=O)C1CN(S(=O)(=O)c2ccccc2)CCN1S(=O)(=O)c1ccccc1` (stereo not given), the inhibition was -13.2% (inactive). As to `CCCCCn1c(CNC(=O)COC)nc2ccccc21`, the inhibition was -1.06% (inactive).

Consider `CN(CC(=O)Nc1ccc(N2CCOCC2)cc1)CC(=O)Nc1cccc(C#N)c1`, for which the inhibition is 17.1% (inactive). With `CC(C)(C)c1ccc(C(=O)CSc2n[nH]c(=O)[nH]c2=O)cc1` the figure was -4.96% (inactive); with `Cc1ccc(C(=O)CSc2n[nH]c(C)n2)cc1`, 46.4% (inactive). As for `CC(C)(C)c1ccc(C(=O)CSc2nc3ccccc3c(=O)[nH]2)cc1`, the figure is 9.78% (inactive). In the case of `CC(C)Oc1ccc(C(CC(=O)O)NC(=O)C2CCCCC2)cc1` (stereo not given), the inhibition is 4.14% (inactive). As to `CC(C)Oc1ccc(C(CC(=O)O)NC(=O)C(Sc2ccccc2)c2ccccc2)cc1` (stereo not given), the inhibition was 19.5% (inactive).

With `Cc1nc(SCC(=O)c2ccc(F)cc2)n[nH]1`, the inhibition is 19.2% (inactive).

In the case of `O=C(CCC(=O)Nc1ccccc1)NNC(=O)c1ccccc1Cl`, the inhibition is -1.79% (inactive). With `CCCN1Cc2cccc(C(=O)Nc3ccc(C)cc3)c2C1=O` the figure was -1.02% (inactive); with `COCCNC(=S)N1CCC(Cc2ccccc2)CC1`, 1.83% (inactive).

As for `CC(=O)Nc1ccc(Sc2ccccc2C(=O)O)cc1`, the inhibition was 6.89% (inactive). As for `CCOC(=O)C1CCCN(C(=O)c2cc(Nc3ccc(OC)cc3OC)nc3ccccc23)C1` (stereo not given), the figure is -1.02% (inactive); as for `O=C(NCCc1ccc(S(=O)(=O)N2CCCC2)cc1)c1cccs1`, 22.4% (inactive). With `O=C(CSc1nnc(CNC(=O)c2ccco2)o1)Nc1ccccc1` the figure was 21.5% (inactive).

The values above are taken from PubChem BioAssay AID1619 (SRMLSC, 2009).
